# Screens (PubChem BioAssay)
# Rows were chosen to be rich in hits. Some 28% of all compounds tested hit in one or more screens of this group.
# CD11b adhes enh – enhancers of CD11b/CD18 adhesion to fibrinogen, primary screen, K562 cells, luminescence; ATPlite luminescence; Integrin beta-2 (Homo sapiens) + Integrin alpha-M (Homo sapiens), P05107+P11215; actives 0.07% (n = 93,000); activation, % at 10 µM;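 active = 10 µM primary screen giving 50% or more activity, confirmed by 40% or more on retest at that dose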
# Target sequence (P05107 whole entry, looked up, other chains not shown): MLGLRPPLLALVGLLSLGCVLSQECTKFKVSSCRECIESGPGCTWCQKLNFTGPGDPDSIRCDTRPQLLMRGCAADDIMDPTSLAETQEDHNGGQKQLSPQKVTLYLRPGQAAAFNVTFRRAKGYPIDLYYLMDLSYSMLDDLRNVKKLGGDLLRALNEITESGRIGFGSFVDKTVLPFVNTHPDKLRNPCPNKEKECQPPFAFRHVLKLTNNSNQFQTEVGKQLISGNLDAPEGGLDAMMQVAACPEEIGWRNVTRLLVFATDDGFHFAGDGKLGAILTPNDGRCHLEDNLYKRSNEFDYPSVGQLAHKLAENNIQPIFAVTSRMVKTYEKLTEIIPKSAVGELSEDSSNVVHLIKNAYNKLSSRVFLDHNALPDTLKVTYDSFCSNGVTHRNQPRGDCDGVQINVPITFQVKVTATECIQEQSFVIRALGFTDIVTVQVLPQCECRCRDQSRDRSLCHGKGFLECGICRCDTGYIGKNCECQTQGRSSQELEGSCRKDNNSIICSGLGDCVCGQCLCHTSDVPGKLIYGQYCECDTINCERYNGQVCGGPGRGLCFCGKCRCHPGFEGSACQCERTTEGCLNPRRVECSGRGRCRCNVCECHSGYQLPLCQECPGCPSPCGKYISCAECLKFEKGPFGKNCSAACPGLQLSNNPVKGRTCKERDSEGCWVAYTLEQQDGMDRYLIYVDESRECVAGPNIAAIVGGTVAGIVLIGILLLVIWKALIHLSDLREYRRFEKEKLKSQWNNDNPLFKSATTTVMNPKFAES
# CYP2C9 activ – human CYP2C9 activators, primary screen, biochemical, luminescence; Cytochrome P450 2C9 (Homo sapiens), P11712; recombinant CYP2C9, luciferin-H conversion; stronger effect = higher value; factor 1 = untreated enzyme, 0 = blocked; activation factor at 5 µM; actives 1.4% (n = 96,000); AID 1024, 2008;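 active = activation factor of 2 or more for CYP2C9 at a 5 µM dose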;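 also: 0 = sulfaphenazole-blocked wells and 1 = vehicle-only wells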
# CYP2C19 inh – blockers of cytochrome P450 2C19 activity – biochemical, luminescence, ADME assay, primary screen. CYP2C19 Supersomes, luciferin-H EGE luminescence, 30 min. actives 21% (n = 96,000). AID 778, 2007. P33261. inhibition, % at 5 µM;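 active = CYP2C19 inhibition above a set limit at 5 µM in the primary screen, cut at about 50% in these data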;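 also: plate controls were negative control wells for no effect and 2.5 mM tranylcypromine positive control for full effect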
# CD11b adhes inh – inhibitors of CD11b/CD18 adhesion to fibrinogen, primary screen, K562 cells, luminescence; Integrin beta-2 (Homo sapiens) + Integrin alpha-M (Homo sapiens), P05107+P11215; AID 1497, 2009; ATPlite luminescence; Mn2+ added to activate the integrin; actives 0.54% (n = 93,000); inhibition, % at 10 µM;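 active = primary inhibition of 50% or more at 10 µM, then 40% or more on retest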
# CYP2C9 inh – blockers of cytochrome P450 2C9 activity – biochemical, luminescence, ADME assay, primary screen; inhibition, % at 5 µM; CYP2C9 Supersomes, luciferin-H conversion; P11712; actives 20% (n = 96,000);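 active = blocking of liver enzyme CYP2C9 beyond about 50% at 5 µM, limit read from the data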
# CYP2C19 act – human CYP2C19 activators, primary screen, biochemical, luminescence. activation factor at 5 µM. recombinant CYP2C19, luciferin-H EGE luminescence; stronger effect = higher value; 0 = fully inhibited enzyme, 1 = untreated enzyme. 96,000 tested, under 10 active. AID 1025, 2008. Cytochrome P450 2C19 (Homo sapiens), P33261;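 active = activation factor of at least 2 at 5 µM in the primary screen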;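 also: 0 = wells with 2.5 mM tranylcypromine and 1 = vehicle-only wells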
# Starred values were filed as active, the others as inactive; . = no result given.
SMILES,CD11b adhes enh,CYP2C9 activ,CYP2C19 inh,CD11b adhes inh,CYP2C9 inh,CYP2C19 act
CCOc1ccc(C2c3c(oc4ccccc4c3=O)C(=O)N2c2ccc(C)cn2)cc1OC (centres undefined),-0.4,0.2,12.0,-9.1,81.5*,0.9
CCOc1ccc(C(=O)Nc2cc(-c3nc4ccccc4[nH]3)ccc2C)cc1[N+](=O)[O-],.,0.4,81.7*,.,64.9*,0.2
Cc1ccc(SCCC(=O)N2CCOCC2)cc1,0.0,0.9,95.1*,-5.7,14.7,0
CCSc1nnc(NC(=O)C(C)Sc2nc3ccccc3[nH]2)s1 (centres undefined),3.2,.,.,27.8,.,.
CSc1nsc(SC)c1C(=O)N1CCN(S(=O)(=O)c2ccc(C)cc2)C1C (centres undefined),2.8,0.3,42.3,-0.4,74.2*,0.6
CCn1c(=O)cc(SCC(=O)NCc2ccccn2)c2ccccc21,-1.9,1.5,2.0,-8.3,-45.3,1
CCOC(=O)c1c(NC(=O)CN2CCOCC2)sc2c1CCCC2,-1.3,0,99.0*,11.1,100.3*,0
Cc1ccc(C(=O)N2CCN(c3ccc(C(F)(F)F)cn3)CC2)c(C)c1,1.0,0.8,63.5*,20.8,18.9,0.4
COc1ccccc1C(=O)N(Cc1nc(-c2ccc(Cl)cc2)no1)C(C)C,6.0,0.7,64.3*,3.2,31.8,0.4
COc1cc(Cc2nc3ccc(S(=O)(=O)N4CCOCC4)cc3[nH]2)cc(OC)c1OC,3.6,0.9,5.3,4.3,6.8,0.9
Cc1ccc2sc(-c3ccc(NC(=O)CCN4C(=O)c5ccccc5C4=O)cc3)nc2c1,51.9,.,.,5.3,.,.
CC(C)CNC1=CC(=O)CC(c2ccco2)C1 (centres undefined),13.6,0.8,55.4*,-7.2,21.7,0.4
CC(C)(C)c1ccc(C(=O)NC(=S)Nn2cnnc2)cc1,-0.7,.,.,8.8,.,.
O=C(CSCc1cccc(Br)c1)N1CCOCC1,-3.2,1.1,71.2*,-6.5,-7.9,0.3
Cn1c(=O)c2ccccc2n(Cc2ccccc2F)c1=O,-1.1,0.8,52.1*,11.8,23.8,0.5
Cc1noc(C)c1CSc1nc2ccccc2c(=O)n1-c1ccc(Cl)cc1,-1.3,0,70.9*,1.7,95.9*,0.3
Cc1cc(NC(=O)COC(=O)c2cc(S(=O)(=O)N3CCOCC3)ccc2N2CCCCC2)no1,-2.6,0.8,12.5,2.0,18.3,0.9
CC(C(=O)N1CCCc2ccccc21)N1CCN(S(=O)(=O)c2ccccc2F)CC1 (centres undefined),-1.5,0.7,46.5,0.1,32.3,0.5
CC(C)N1CCC2(CC1)N=C(c1ccc3c(c1)OCO3)CC(c1cc(Cl)ccc1O)N2 (centres undefined),1.3,0.8,10.9,-47.0,19.5,0.9
Cc1noc(C)c1CSc1nnnn1-c1ccc(Cl)cc1,0.7,0.4,99.2*,1.9,57.8*,0
COc1ccc(Cl)cc1S(=O)(=O)NCc1cccs1,1.6,2.5*,97.2*,0.1,-148.8,0
COc1ccc(CNC(=S)NC2CCCC2)cc1,18.4,.,.,-11.4,.,.
Cc1ccc(-c2cc(-c3ccc(Cl)cc3)c(C#N)c(N)n2)o1,1.2,0.4,75.4*,9.9,57.3*,0.2
COc1ccc(NC(=O)c2cncc(Br)c2)c(S(=O)(=O)N2CCOCC2)c1,-1.0,0.7,55.3*,-1.1,27.8,0.4
CCC(=O)N1CCN(c2nc(-c3ccccc3)c3c(c2C#N)CCCC3)CC1,1.7,0.3,83.1*,-8.0,69.3*,0.2
SMILES,CD11b adhes enh,CYP2C9 activ,CYP2C19 inh,CD11b adhes inh,CYP2C9 inh,CYP2C19 act
c1ccc(C2=Nn3c(nnc3-c3n[nH]c4c3CCC4)SC2)cc1,0.9,0.9,49.6,-10.9,11.1,0.5
CCCCNS(=O)(=O)c1ccc(OC)c(Cl)c1Cl,-3.3,1.6,51.5*,-1.1,-58.6,0.5
O=c1c2[nH]c3ccccc3c2ncn1CCC1=CCCCC1,0.1,0.7,67.2*,-6.7,33.7,0.3
Cc1ccc(S(=O)(=O)N2CCC(C(=O)Nc3nnc(C45CC6CC(CC(C6)C4)C5)s3)CC2)cc1,1.1,1.1,14.0,4.0,-5.0,0.9
Cn1c(N2CCC(C(N)=O)CC2)nc2c1c(=O)n(Cc1cccc(Br)c1)c(=O)n2C,0.3,0.9,14.9,1.4,10.2,0.9
Cc1cccc(/C=C2/S/C(=N/N=C3\CC4CCC3(C)C4(C)C)NC2=O)c1 (centres undefined),3.1,0.8,-12.6,7.1,17.2,1.1
COc1ccc2nc(NC(=O)CSc3nc4cccnc4n3C)sc2c1,39.6,1,25.4,.,0.6,0.7
Cc1cc(C)n(-c2nncn2NC(=O)c2ccc(Cl)cc2O)n1,2.0,0.6,6.4,15.1,41.4,0.9
CSc1nccn1CC(=O)Nc1ccc(F)cc1,.,0.9,63.0*,.,6.7,0.4
Cc1nn(-c2ccccc2)c(Cl)c1C1C(C#N)=C(N)OC2=C1C(=O)CCC2 (centres undefined),-0.1,0.2,90.9*,13.1,76.0*,0.1
Cc1ccc(NS(=O)(=O)c2ccc(OCC(=O)NCc3ccncc3)cc2)cc1,1.9,.,.,4.9,.,.
COc1ccccc1N1CCN(C(=O)CSc2ncccc2-c2nc3ccccc3[nH]2)CC1,1.5,0.4,73.9*,-32.3,57.6*,0.3
NC(=O)c1c(NC(=O)CSc2nnc(-c3ccccc3)n2CC2CCCO2)sc2c1CCC2 (centres undefined),-1.6,0.1,80.5*,-17.1,91.2*,0.2
O=C(CSc1nnc(-c2ccco2)o1)N1CCOCC1,-2.3,1.1,-2.3,-7.7,-9.4,1
O=C(CC(c1ccccc1)c1ccccc1)Nc1ccc2c(c1)OCCO2,.,0.5,35.9,.,52.1*,0.6
COc1ccc(C2=NN(C(C#N)c3ccc(OC)c(OC)c3)C(c3ccccc3)C2)cc1 (centres undefined),-3.5,0.3,41.5,-10.0,68.3*,0.6
O=C1CC(c2ccc3c(c2)OCO3)C2=C(CCCC2=O)N1 (centres undefined),1.0,0.5,14.1,-11.9,51.9*,0.9
CCOC(=O)C1=C(C)NC(C)=C(C(=O)OCC)C1C(=O)OCC(=O)N1CCCCC1CC (centres undefined),2.1,0.3,62.5*,-4.7,66.8*,0.4
Cc1ccc(C)c(N2CCN(C(=O)CN(C)S(=O)(=O)c3cnc[nH]3)CC2)c1,-0.7,0,92.0*,18.6,99.5*,0.1
CC(=O)N1CCC(=O)N(C(C)C)c2ccccc21,.,1,-7.0,.,4.1,1.1
COC(=O)c1oc2c(c1C)C1(CCC2)SCCS1,.,0.8,49.3,.,17.4,0.5
CCOC(=O)C(=O)c1csc(NC(=O)COc2ccc(N(C)S(=O)(=O)c3ccc(F)cc3)cc2)n1,-0.6,0.4,56.8*,-17.0,58.6*,0.4
